Test results published in ChEMBL document CHEMBL3988442, “University of Dundee, Small-Polar-MMV Screening Library” (2021).
The campaign covered roughly 69,000 compounds. About 950 (1.4%) showed an effect of 50% or more. The full list was thinned out, with strong results kept by preference.

tested on: Mycobacterium tuberculosis; assay: Cornell M. t heat shock assay; type: functional, organism-based; design: dose or concentration left out as unconfirmed; further: in the data most compounds retested in dose-response had high values

With `CN1CCOCC2(CCCN(C(=O)c3ccc(-n4cccc4)cc3)C2)C1.O=C(O)C(F)(F)F` (stereo not given) as the compound, how does the “Percent Effect” value read?
The value was -38%.

With `COc1ccc(CN2C[C@@H]3OCCN(CCN(C)C)[C@@H]3C2)cc1.O=C(O)C(F)(F)F.O=C(O)C(F)(F)F.O=C(O)C(F)(F)F` as the compound, how does the “Percent Effect” value read?
Its value is -21.44%.

With `CC(C)(C)c1coc([C@@H]2COCCN2Cc2c[nH]c3ccccc23)n1` as the compound, how does the “Percent Effect” value read?
Its value is 25.07%.

How did the “Percent Effect” value turn out when `COCCN1CCN(c2cccc(C)n2)Cc2ccc(C)nc21.O=C(O)C(F)(F)F.O=C(O)C(F)(F)F` was run?
The value was 28.62%.

How did the “Percent Effect” value turn out when `Cc1ccc(CN(CCCn2ccnc2)Cc2cccs2)s1.O=C(O)CC(O)(CC(=O)O)C(=O)O` was run?
Its value is 106%.

`COc1cccc2c(C)c(C(=O)N3CCNCC3C(N)=O)[nH]c12.Cl` (stereo not given) was tested. Which “Percent Effect” value did it give?
The value was -6.521%.

Which “Percent Effect” value does the source give for `O=C(CCNc1ncc2c(n1)CCN2c1ccccc1)N1CCCC1` here?
The value was 58.85%.

How did the “Percent Effect” value turn out when `Cl.O=C(Cn1c(-c2ccco2)cc2cccnc21)N1CCCC1` was run?
Its value is 2.747%.

`COc1ccc(CNC(C)c2cccc(Br)c2)c(OC)c1OC.Cl` (stereo not given) was tested. Which “Percent Effect” value did it give?
Its value is -10.84%.

For `COCCn1ccc2cc(C(=O)N3CCN(S(C)(=O)=O)CC3)ccc21`, which “Percent Effect” value is on record?
The value was 72.24%.

For `Cc1ccc(CN2Cc3nnn(C)c3C(COCc3ccccn3)C2)s1.O=C(O)C(F)(F)F.O=C(O)C(F)(F)F` (stereo not given), which “Percent Effect” value is on record?
Its value is -10.17%.

With `CN(CCc1ccccn1)C(=O)c1cnn(-c2ccccc2F)c1N` as the compound, how does the “Percent Effect” value read?
Its value is 25.3%.

For `CC(C)C(=O)N1CC[C@H]2N(C)CC[C@@]2(C(=O)N2CCCC2)CC1.O=C(O)C(F)(F)F`, which “Percent Effect” value is on record?
The value was 7.304%.

With `Cn1ccnc1CN1CCC2(CC1)COCCN(S(C)(=O)=O)C2.O=C(O)C(F)(F)F` as the compound, how does the “Percent Effect” value read?
The value was 17.11%.

For `O=C(O)C(F)(F)F.O=C(c1ccco1)N1CC[C@@H]2O[C@@H](COCCN3CCCC3)CC[C@@H]21`, which “Percent Effect” value is on record?
Its value is -12.96%.

`COc1c(C2CCCN2CC(=O)Nc2nc(C)cs2)c(C)nn1C` (stereo not given) was tested. Which “Percent Effect” value did it give?
The value was 75.33%.

For `CCCN1C[C@H]2CC[C@@H]1CN(Cc1ccc(Cn3cccn3)cc1)C2`, which “Percent Effect” value is on record?
The value was 25.45%.

`Cc1nc2c(c(NCc3ccc(-c4ccccn4)s3)n1)CCNCC2` was tested. Which “Percent Effect” value did it give?
Its value is -21.22%.

`CN1CCC(c2nc3ccc(-c4ccccc4)cn3n2)CC1.O=C(O)C(F)(F)F` was tested. Which “Percent Effect” value did it give?
The value was -24.93%.

Which “Percent Effect” value does the source give for `O=C(O)C(F)(F)F.O=C(O)C(F)(F)F.O=C(c1ccc(F)cc1)N1CCN2C[C@H](OCc3ccccn3)C[C@H]2C1` here?
Its value is 3.711%.

`CC(C)(C)c1n[nH]cc1CNC1CCC(C(F)(F)F)CC1.Cl` (stereo not given) was tested. Which “Percent Effect” value did it give?
The value was -43.27%.

Which “Percent Effect” value does the source give for `CC(C)(C)n1nc(C(=O)NC2CCN(CC(N)=O)CC2)cc1C1CC1` here?
Its value is 19.52%.

How did the “Percent Effect” value turn out when `Clc1ccc(C2(CNC3=NCCN3)CC2)cc1.I` was run?
Its value is -24.96%.

`Cc1cccc(CN2CC[C@@H]3[C@@H]2CCN3C(=O)Cc2ccsc2)n1.O=C(O)C(F)(F)F.O=C(O)C(F)(F)F` was tested. Which “Percent Effect” value did it give?
Its value is -13.99%.

How did the “Percent Effect” value turn out when `COc1cc([C@@H]2N[C@H](c3nccs3)Cc3ccsc32)cc(OC)c1OC` was run?
The value was -5.187%.

For `CCSCCNc1nc2c(s1)c(C)nn2C`, which “Percent Effect” value is on record?
The value was 6.366%.

How did the “Percent Effect” value turn out when `Cc1cc(-c2cnn(CCNC(=O)c3cnn(C)c3)c2C2CC2)on1` was run?
The value was -6.591%.

`O=C(O)C(F)(F)F.O=C1CC[C@]2(CC[C@@H](NCc3ccsc3)CC2)N1Cc1ccccc1` was tested. Which “Percent Effect” value did it give?
Its value is -7.125%.

How did the “Percent Effect” value turn out when `CC(=O)Nc1nc(C(=O)Nc2ccc(N3CCCCC3)nc2)cs1` was run?
The value was 50.82%.

For `O=C(O)C(F)(F)F.O=C1CO[C@@H]2CN(CC3CCOCC3)C[C@H]2N1CC1CC1`, which “Percent Effect” value is on record?
The value was -5.405%.

`COCCn1cnnc1CNc1cc(C)nc2c(C)c(C)nn12` was tested. Which “Percent Effect” value did it give?
Its value is 44.3%.

How did the “Percent Effect” value turn out when `Cc1cc(C2CCCN(CC(=O)N3CCCc4ccccc43)C2)n[nH]1` (stereo not given) was run?
Its value is -30.42%.

How did the “Percent Effect” value turn out when `Cc1ccccc1N1CCN(c2ccncn2)C(C)C1` (stereo not given) was run?
Its value is 56.56%.

For `Cc1nc(Nc2ncc(C)s2)cc(C2CCCN2)n1.Cl` (stereo not given), which “Percent Effect” value is on record?
The value was 6.055%.

Which “Percent Effect” value does the source give for `CSCC[C@@H](CO)Nc1ccc(-c2nc(-c3ccccc3C)no2)cn1` here?
Its value is -15.48%.

With `Cc1ccc(-c2cn[nH]c2C2CCCN(c3ccnc(C)n3)C2)cc1` (stereo not given) as the compound, how does the “Percent Effect” value read?
The value was 19.62%.

For `CO[C@@H]1CN(c2ccccc2)S(=O)(=O)[C@@]12CCN(C(C)=O)C2`, which “Percent Effect” value is on record?
Its value is 16.02%.

How did the “Percent Effect” value turn out when `CCN(CC)C(=O)Cn1c(-c2ccc(Cl)cc2)nc(C)c(CCO)c1=O` was run?
Its value is 69.66%.

How did the “Percent Effect” value turn out when `CCc1cc(NCCNc2cccnc2)n2nccc2n1` was run?
Its value is 0.7035%.

For `CCn1c(C2CCCN2Cc2noc(C(C)(C)C)n2)nc2ccccc21` (stereo not given), which “Percent Effect” value is on record?
Its value is 50.31%.

`CC(C)Cc1ncc2c(n1)CN(c1nccc(NC(C)C)n1)C2` was tested. Which “Percent Effect” value did it give?
The value was 83.11%.

With `O=C(CC1CCCC1)N1C[C@H](Oc2cccnc2)[C@H]2OCCC[C@H]21.O=C(O)C(F)(F)F` as the compound, how does the “Percent Effect” value read?
The value was 0.71%.

How did the “Percent Effect” value turn out when `Cl.Fc1ccc(F)c(CN2CCC(c3cc4ncccc4cn3)CC2)c1` was run?
The value was 103.6%.

How did the “Percent Effect” value turn out when `O=C(O)C(F)(F)F.c1cnc(NCc2nnn3c2CN(Cc2ccsc2)CCC3)nc1` was run?
Its value is -34.33%.

For `Cc1ccc2nc(C3CCCN3Cc3nnc(C)s3)[nH]c2c1` (stereo not given), which “Percent Effect” value is on record?
Its value is -8.638%.

With `N#Cc1cccc(CN2C(=O)C3(CCNCC3)Nc3ccccc32)c1` as the compound, how does the “Percent Effect” value read?
Its value is -29.61%.

How did the “Percent Effect” value turn out when `Cc1ccc([C@]2(O)CC[C@H]3CN(Cc4cccc(Cl)c4Cl)C[C@H]32)nc1.O=C(O)CC(O)(CC(=O)O)C(=O)O` was run?
Its value is 90.52%.

Which “Percent Effect” value does the source give for `CCOCC1CC2(CCN(C(=O)c3ncccn3)CC2)CO1` (stereo not given) here?
The value was -17.44%.

For `Cn1ccnc1C(NCc1csc(Br)c1)c1ccccc1` (stereo not given), which “Percent Effect” value is on record?
Its value is 103.5%.

With `CN(C)CCCNC(=O)c1ccc(N(C)S(C)(=O)=O)cc1Cl` as the compound, how does the “Percent Effect” value read?
Its value is 4.922%.

With `Cc1noc(C)c1CN1C(=O)[C@H]2CC[C@@H]1CN(Cc1cccnc1N)C2` as the compound, how does the “Percent Effect” value read?
The value was 4.913%.

With `CC(C)COC(=O)N1CC(=O)N(CCCc2ccccc2)CC(O)C1` (stereo not given) as the compound, how does the “Percent Effect” value read?
Its value is 54.63%.

For `Cc1cccc(C(=O)N2CCC[C@]3(C[C@@H](OCC4CC4)CO3)C2)n1.O=C(O)C(F)(F)F`, which “Percent Effect” value is on record?
Its value is 5.615%.

Which “Percent Effect” value does the source give for `CCN(CC)Cc1nc2c(o1)CN(S(=O)(=O)c1cccs1)C2.O=C(O)C(F)(F)F` here?
The value was 10.46%.

For `CNC(=O)[C@@H]1C[C@H]2CN(Cc3ccco3)C[C@H]2N1C.O=C(O)C(F)(F)F.O=C(O)C(F)(F)F`, which “Percent Effect” value is on record?
Its value is -19.75%.

With `c1ccc(-c2nc3c(c(NCCCn4cncn4)n2)CCNCC3)nc1` as the compound, how does the “Percent Effect” value read?
Its value is 8.8%.

Which “Percent Effect” value does the source give for `Cl.O=C1CC2(CCNCC2)C(=O)N1Cc1ccc(F)cc1` here?
Its value is -13.65%.

With `Cc1ccc(CN[C@@H]2COC[C@H]2c2ccc(F)cc2)cc1C.O=C(O)CC(O)(CC(=O)O)C(=O)O` as the compound, how does the “Percent Effect” value read?
Its value is -6.111%.

`Cn1cc(C2COC3(CCN(C(=O)Cc4ccccc4)CC3)C2)cn1` (stereo not given) was tested. Which “Percent Effect” value did it give?
Its value is 32.13%.

Which “Percent Effect” value does the source give for `CCc1ccc(CN(C)Cc2nc(COc3ccccc3)no2)nc1` here?
Its value is 62.03%.

For `Cc1cccc(-c2ncc(CNC(C)Cc3ncccc3C)cn2)c1` (stereo not given), which “Percent Effect” value is on record?
The value was 1.404%.

`Cc1nnc(NCc2ccccc2F)c(C#N)c1C` was tested. Which “Percent Effect” value did it give?
Its value is 88.29%.

`Cc1ccc(Nc2nccc(C3CCN(C(=O)CN)C3)n2)nc1.Cl` (stereo not given) was tested. Which “Percent Effect” value did it give?
Its value is -1.968%.

`O=C(O)C(F)(F)F.O=C(O)C(F)(F)F.c1ccc(CO[C@@H]2CC[C@H]3[C@H]2OCCN3Cc2ccsc2)nc1` was tested. Which “Percent Effect” value did it give?
The value was -28.68%.

How did the “Percent Effect” value turn out when `Cc1nn(C)cc1CN1CCCCCC1c1ccccc1Cl` (stereo not given) was run?
Its value is -8.916%.
